Screens: PubChem, several laboratories
Mcl1 Noxa PPI: Mcl-1/Noxa binding inhibitors, primary screen, biochemical, TR-FRET, 1536-well; Induced myeloid leukemia cell differentiation protein Mcl-1 (Homo sapiens), Q07820; TR-FRET Mcl-1/Noxa peptide binding, 2 h; inhibition, % at 21.7 µM; actives 1.5% (n = 220,000);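 active = compounds that cut the protein-peptide binding signal by more than 50% relative to plate controls in a single-dose test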;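 note: His-tagged Mcl-1 with rhodamine Noxa BH3 peptide and terbium anti-His antibody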
BCLXL inh: inhibitors of human Bcl-xL, primary screen, biochemical, fluorescence polarization, HTS | Bcl-2-like protein 1 (Homo sapiens), Q07817 | GST-Bcl-xL / FITC-Bim BH3 peptide fluorescence polarization | inhibition, % at 10.9 µM | actives 0.7% (n = 320,000) | AID 2129, 2009;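 active = inhibition above the mean of all tested compounds plus 3 SD, cutoff set per campaign, cut at about 30% in these data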;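 note: inhibitors lower millipolarization by displacing the labeled peptide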
Target sequence (Q07817 whole entry, looked up): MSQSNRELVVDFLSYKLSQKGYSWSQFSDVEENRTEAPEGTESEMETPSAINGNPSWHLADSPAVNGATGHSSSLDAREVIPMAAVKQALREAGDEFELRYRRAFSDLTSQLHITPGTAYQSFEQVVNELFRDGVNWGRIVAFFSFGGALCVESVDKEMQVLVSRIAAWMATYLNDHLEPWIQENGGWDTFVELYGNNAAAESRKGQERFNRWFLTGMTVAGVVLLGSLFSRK
GLD-1 RNA inh: GLD-1/TGE RNA complex disruptors, primary screen, biochemical, fluorescence polarization; purified GLD-1 + fluorescein TGE RNA; inhibition, % at 5.96 µM; actives 0.44% (n = 320,000); AID 2280, 2010;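 active = percent inhibition above a per-plate cutoff, the plate mean of test compounds plus 3 SD, cut at about 30% in these data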
Target sequence (Q17339 whole entry, looked up): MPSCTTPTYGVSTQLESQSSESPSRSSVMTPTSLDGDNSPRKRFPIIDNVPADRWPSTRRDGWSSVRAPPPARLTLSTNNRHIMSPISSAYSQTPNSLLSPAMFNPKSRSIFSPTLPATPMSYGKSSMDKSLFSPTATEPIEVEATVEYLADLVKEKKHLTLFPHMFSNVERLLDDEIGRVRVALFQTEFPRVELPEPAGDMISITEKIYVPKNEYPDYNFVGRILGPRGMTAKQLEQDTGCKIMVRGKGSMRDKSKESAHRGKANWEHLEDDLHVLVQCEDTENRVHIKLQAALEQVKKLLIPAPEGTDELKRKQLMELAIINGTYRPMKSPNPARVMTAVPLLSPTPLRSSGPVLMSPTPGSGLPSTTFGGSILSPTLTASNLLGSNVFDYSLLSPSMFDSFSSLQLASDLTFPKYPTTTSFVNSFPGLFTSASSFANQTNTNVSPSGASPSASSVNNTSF
Mcl1-Bid inh: Mcl-1/Bid binding inhibitors, primary screen, biochemical, TR-FRET, 1536-well | Induced myeloid leukemia cell differentiation protein Mcl-1 (Homo sapiens), Q07820 | actives 0.97% (n = 220,000) | AID 1021, 2008 | TR-FRET Mcl-1/Bid-Dy647 peptide binding | inhibition, % at 21.7 µM;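 active = compounds that cut the binding signal by more than half at the single screening dose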;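 note: His-tagged Mcl-1 with europium anti-His antibody binding Bid BH3 peptide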
Bim-Mcl-1: inhibitors of Bim peptide binding to Mcl-1, primary screen, biochemical, bead-based flow cytometry, multiplex. AID 1009, 2008. actives 0.1% (n = 190,000). inhibition, % at 10 µM. Bim peptide-Mcl-1 binding; in the data active = inhibition above about 40%
MCL1-BIM inh: inhibitors of MCL1 binding to BIM-BH3, primary screen, biochemical, fluorescence polarization; GST-MCL1 / FITC-Bim-BH3 fluorescence polarization; Induced myeloid leukemia cell differentiation protein Mcl-1 (Homo sapiens), Q07820; AID 2057, 2009; actives 0.68% (n = 320,000); inhibition, % at 10.9 µM;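 active = inhibition above the mean inhibition of all tested compounds plus 3 SD, set per campaign, cut at about 40% in these data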;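 note: higher means more loss of mP so more displacement of Bim peptide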
Each line names hits and unclear results; the compound was inactive in the other large screens. In the library only some 2.3% were active in any assay of this set; here they are far more common.

COc1cc2c(cc1OC)-c1cc3ccc4c(c3c[n+]1CC2)OCO4	BCLXL inh 170, GLD-1 RNA inh 40, MCL1-BIM inh active
O=C(O)c1cccc(NC(=S)N/N=C/c2cccc(O)c2)c1	none
Cc1occc1C(=O)N=Nc1c(O)[nH]c2ccc(Br)cc12	Mcl1 Noxa PPI 51
O=C1NC(=Nc2ccccc2)S/C1=C\C=C\c1ccco1	Mcl1 Noxa PPI 112
COc1ccc(/C=N/NC(=O)c2ccc(CN3C(=O)c4cccc5cccc3c45)cc2)cc1O	Mcl1 Noxa PPI 61
Cn1c(C(=O)N2CCN(c3ccccc3)CC2)cc2cc(Cl)ccc21	none (no result: Mcl1 Noxa PPI, Mcl1-Bid inh, Bim-Mcl-1)
O=C(OCc1cccc(F)c1)c1ccc2c(=O)n3c(nc2c1)CCC3	Mcl1-Bid inh 61.3 (no result: Bim-Mcl-1)
CCC(C)(C(=O)NC1CCCCC1)N(C)C(=O)c1ccccn1 (stereo not drawn)	BCLXL inh 52
COc1ccccc1OCCOc1ccc(/C=C2/C(=N)N3OC(C)=CC3=NC2=O)cc1OC	Mcl1-Bid inh 84
Cn1c(N)c(C(=O)CSc2nnnn2-c2ccccc2)c(=O)n(C)c1=O	none (no result: Bim-Mcl-1)
COc1ccccc1S(=O)(=O)N1CCNC(=O)C1	none (no result: Mcl1 Noxa PPI, BCLXL inh, Mcl1-Bid inh, Bim-Mcl-1, MCL1-BIM inh)
COC(=O)\C(C(C)=O)=C(/C=C/C=C/N(C)C)N(C)C	BCLXL inh 32
Cc1ccccc1-n1nnnc1SCC(=O)c1c(N)n(C)c(=O)n(C)c1=O	Mcl1 Noxa PPI 54.0 (no result: Bim-Mcl-1)
COc1ccc(N2CCC(CNC(=S)Nc3c(C)cc(C)cc3C)C2)cc1 (stereo not drawn)	none (no result: Bim-Mcl-1)
CCN(CC)C(=O)C1=C(C)NC(=O)NC1c1c(F)cccc1Cl (stereo not drawn)	none
O=C(Cn1cc(S(=O)(=O)Cc2cccc(F)c2)c2ccccc21)N1CCOCC1	none (no result: Mcl1 Noxa PPI, Mcl1-Bid inh, Bim-Mcl-1)
O=C(Nc1ccc(NS(=O)(=O)c2ccccc2)cc1)c1ccccc1Cl	none (no result: Mcl1 Noxa PPI, BCLXL inh, Mcl1-Bid inh, Bim-Mcl-1, MCL1-BIM inh)
CCN(CC)C(=O)CSc1ncnc2sccc12	none
O=C(COC(=O)C1CC(=O)N(c2ccc3c(c2)OCCO3)C1)NC1CCCc2ccccc21 (stereo not drawn)	none
COc1cc(/C=N/NC(=O)C2C3CCCCC32C)cc(Br)c1O (stereo not drawn)	Mcl1 Noxa PPI 51
O=C(NNC(=O)c1ccc(F)cc1F)c1ccc(-n2cnnn2)cc1	none (no result: Mcl1 Noxa PPI, Mcl1-Bid inh, Bim-Mcl-1)
Cc1ccc(-c2cc(C(=O)NC3=NCCS3)c3ccccc3n2)cc1C	BCLXL inh 90.0
C=CCN(C(=O)c1csnn1)C(C(=O)NCc1ccc(F)cc1)c1ccccc1F (stereo not drawn)	none (no result: Mcl1 Noxa PPI, Mcl1-Bid inh, Bim-Mcl-1)
Cc1ccc(NC(=O)CCn2c(=S)oc3ccccc32)cc1	none
O=C(Nc1ccc(S(=O)(=O)Nc2nccs2)cc1)c1cccc(N2C(=O)c3ccccc3C2=O)c1	Mcl1 Noxa PPI 53
Cc1cc(NS(=O)(=O)c2ccc(NC(=O)c3ccccc3C)cc2)no1	none (no result: Mcl1 Noxa PPI, Mcl1-Bid inh, Bim-Mcl-1)
CO/N=C/CC(=O)c1cnc(-c2ccc(Cl)cc2)s1	none
C=CCn1c(=S)[nH]c2sc3c(c2c1=O)CCC3	Mcl1 Noxa PPI 55.9 (no result: BCLXL inh, GLD-1 RNA inh, MCL1-BIM inh)
Cc1cc(/C=C2\SC(=S)NC2=O)c(C)n1-c1ccccc1	none (no result: Bim-Mcl-1)
CCC1=NN2C(=N)/C(=C\c3ccc(SCc4ccco4)o3)C(=O)N=C2S1	Mcl1 Noxa PPI 63.7
CCOC(=O)C1=C(C)OC(N)=C(C#N)C1c1cc(C)sc1C (stereo not drawn)	none
O=C(CNC(=O)C(c1ccccc1)c1ccccc1)N/N=C/c1cccnc1	Mcl1 Noxa PPI 95.5 (no result: Bim-Mcl-1)
CC(=O)c1sc2nc(CSc3nncn3C)[nH]c(=O)c2c1C	Mcl1-Bid inh 54.0
COc1ccccc1N1CCN(CC(=O)c2c(C)[nH]c3ccccc23)CC1	Mcl1-Bid inh 76
Cc1cc(C(=O)Nc2ccc(Br)cc2)c2ccccc2n1	none (no result: Mcl1 Noxa PPI, Mcl1-Bid inh, Bim-Mcl-1)
COC(=O)c1ccc(C2Nc3ccc(/C(C)=N/NC(=O)C(OC)c4ccccc4)cc3C3C=CCC32)cc1 (stereo not drawn)	BCLXL inh 34, MCL1-BIM inh 61 (no result: Mcl1 Noxa PPI, Mcl1-Bid inh)
NS(=O)(=O)c1ccc(CCNC(=O)CSc2ccsc2[N+](=O)[O-])cc1	Mcl1 Noxa PPI 53
COc1ccc(N=C2NC(=O)/C(=C/c3ccco3)S2)cc1	none (no result: Bim-Mcl-1)
CCC1c2ccc(C)n2CCN1C(=O)Nc1cc(Cl)ccc1OC (stereo not drawn)	BCLXL inh 56, GLD-1 RNA inh 38, MCL1-BIM inh 53
CCOC(=O)c1sc(SCC(=O)Nc2ccc(N(C)C)cc2)nc1N	Mcl1 Noxa PPI 72.5
O=C1C(=O)N(CCCN2CCOCC2)C(c2ccc([N+](=O)[O-])cc2)/C1=C(/O)c1ccc2c(c1)OCO2 (stereo not drawn)	none (no result: Mcl1 Noxa PPI, Mcl1-Bid inh, Bim-Mcl-1)
O=C(CN1C(=O)COc2ccccc21)N(Cc1ccc2c(c1)OCO2)CC1CCCO1 (stereo not drawn)	Mcl1-Bid inh 100
CC1=C/C(=C\C=C(C#N)C#N)N(C)c2ccccc21	BCLXL inh 35 (no result: Bim-Mcl-1)
COC(=O)c1ccccc1NC(=O)N1CSC[C@H]1C(=O)OC	none
OC(COCCOc1ccc(Br)cc1)CN1CCN(Cc2ccccc2)CC1 (stereo not drawn)	none
Cc1ccccc1Nc1nc(N)nc(COC(=O)CCNS(=O)(=O)c2ccccc2)n1	none (no result: Mcl1 Noxa PPI, Mcl1-Bid inh, Bim-Mcl-1)
COc1ccc(Br)c2oc(S)cc(=O)c12	Mcl1 Noxa PPI 63.5
COc1cc2c(cc1OC)CN(C(=O)c1cc(S(=O)(=O)N3CCOCC3)c(Cl)cc1Cl)CC2	none (no result: Mcl1 Noxa PPI, Mcl1-Bid inh, Bim-Mcl-1)
